# Compound activity as filed in PubChem BioAssay.
# This excerpt belongs to a sample that is enriched for hits.
# NRP1-CendR mod = alters CendR peptide binding to human NRP-1. O14786. FAM-RPARPAR peptide binding to NRP-1, fluorescence polarization. inhibition, % at 25 µM. hit rate 0.85% among 360,000. AID 602438;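 active = inhibition or corrected inhibition above about 18%, plus a signal ratio from 0.5 to 1.5, limit read from the data, passing the limit was not always enough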
# PDI turbidity = inhibitors of human protein disulfide isomerase | AID 588391 | hit rate 0.052% among 350,000 | P07237 | inhibition, % at 10 µM | PDI insulin aggregation turbidity, A650, 90 min;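 active = mean inhibition across replicates of 30% or more, whatever share of single replicates reach that level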
# Target sequence (P07237 whole entry, looked up): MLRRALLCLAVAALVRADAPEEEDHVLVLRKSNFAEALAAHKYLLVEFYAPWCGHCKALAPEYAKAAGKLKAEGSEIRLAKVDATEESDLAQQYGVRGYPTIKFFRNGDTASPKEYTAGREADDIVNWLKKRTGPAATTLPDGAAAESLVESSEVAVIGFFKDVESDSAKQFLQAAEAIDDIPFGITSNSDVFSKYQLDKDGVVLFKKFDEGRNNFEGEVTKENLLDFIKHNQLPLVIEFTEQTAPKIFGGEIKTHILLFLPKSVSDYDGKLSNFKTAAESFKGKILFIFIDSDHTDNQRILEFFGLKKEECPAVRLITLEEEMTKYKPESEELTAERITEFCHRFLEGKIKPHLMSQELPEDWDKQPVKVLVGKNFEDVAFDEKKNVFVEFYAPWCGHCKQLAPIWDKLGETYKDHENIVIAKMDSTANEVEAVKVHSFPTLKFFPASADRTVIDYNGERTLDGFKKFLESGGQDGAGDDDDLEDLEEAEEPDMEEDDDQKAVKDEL
# PglD inh = blocks C. jejuni PglD acetyltransferase activity. AID 602405. inhibition, % at 12.5 µM. purified PglD enzyme, DTNB colorimetric CoA detection. hit rate 0.098% among 360,000; in the data active = inhibition above about 16%, passing the limit was not always enough
# ALR H2O2 inh = blocks human ALR sulfhydryl oxidase activity. P55789. purified ALR, DTT oxidation, H2O2 HRP-luminol luminescence. inhibition, % (test concentration not listed). hit rate 3.8% among 290,000. AID 485317;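 active = mean replicate inhibition above about 79%, with every replicate also reaching it, limit read from the data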
# ARNT-TACC3 inh = disruptors of human ARNT/TACC3 interaction; Q9Y6A5; AlphaScreen His-ARNT PAS-B/GST-TACC3 binding, luminescence; TACC3 fragment carries E629A point mutation; inhibition, % at 9.99 µM; hit rate 0.66% among 390,000;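 active = mean inhibition of replicates at least 50% and at least half of replicates each reaching 50%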
# ERp5 block = ERp5 (human) disulfide isomerase inhibition | Q15084 | ERp5 insulin aggregation, absorbance 650 nm, 90 min | inhibition, % at 9.99 µM | hit rate 0.05% among 350,000 | AID 651711;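 active = mean replicate inhibition above about 25%, with every replicate also reaching it, limit read from the data, passing the limit was not always enough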
# A number is an active result; - = inactive; . = not tested or not shown.
SMILES,NRP1-CendR mod,PDI turbidity,PglD inh,ALR H2O2 inh,ARNT-TACC3 inh,ERp5 block
Cn1c(=O)[nH]c(NCCc2ccc(O)cc2)c([N+](=O)[O-])c1=O,-,-,.,80.7,-,-
COC(=O)c1cn(NC(=O)C2CCC(C)CC2)c(=O)c2ccccc12 (centres undefined),-,-,-,-,-,.
COc1ccc2c3c([nH]c2c1)[C@H](CO)N(CC1CC1)CC31CCN(S(=O)(=O)c2cccc(F)c2)CC1,.,.,.,.,.,-
COc1ccc(OC)c(N(CC(N)=O)S(=O)(=O)c2ccc(OC)c(OC)c2)c1,-,-,-,99.1,-,.
Cc1cccc(/C=N/Nc2ccc3ccccc3n2)c1,-,-,.,.,-,-
COc1ccc(OCCn2cc(/C(N)=N/O)c3ccccc32)cc1,-,-,-,.,-,-
C[C@@H]1CN([C@@H](C)CO)S(=O)(=O)c2ccc(Br)cc2O[C@H]1CN(C)S(=O)(=O)c1ccc(F)cc1,.,.,-,.,-,-
COc1ccc(NC(=O)CSc2nc(O)cc(=O)n2C)cc1,-,-,-,99,-,.
Cc1nc2c3ccccc3nc(NNC(=O)CCC(=O)N3CCN(c4ccccc4)CC3)n2n1,-,-,-,-,-,-
O=C(Nc1cccc(Cl)c1)N[C@@H]1CC[C@H](CCNC(=O)C2CCOCC2)O[C@H]1CO,.,.,-,.,-,-
C[C@@H]1CCCCO[C@@H](CN(C)C(=O)CCCN(C)C)[C@H](C)CN([C@@H](C)CO)C(=O)c2cc(NC(=O)c3ccncc3)ccc2O1,.,.,-,.,-,.
Cc1ccccc1NC(=O)CC1SC(=O)N(c2ccccc2)C1=O (centres undefined),-,-,-,97,-,.
Cc1cc(-c2n[nH]c(=S)n2/N=C/c2ccc(Cl)c([N+](=O)[O-])c2)n[nH]1,-,-,.,97,-,.
NNC(=O)c1ccc(COc2cccc3cccnc23)cc1,-,-,-,97.7,.,-
Cn1cc(S(=O)(=O)N2CCCC2)cc1C(=O)NCc1ccc(Cl)cc1,-,.,-,-,-,-
C[C@@H]1CN([C@H](C)CO)C(=O)Cc2cc(NS(=O)(=O)c3cccs3)ccc2O[C@@H]1CN(C)S(=O)(=O)c1ccccc1,.,.,-,.,-,-
Cc1ccccc1S(=O)(=O)N[C@H]1CC[C@@H](CCn2cc(-c3ccccc3)nn2)O[C@@H]1CO,.,.,-,.,.,-
O=C(Nc1ccc(Cl)cc1)Nc1nnc(-c2ccncc2)s1,-,-,-,-,-,.
Cc1ccccc1NC(=S)NCc1ccc2c(c1)cc(C)n2C,-,.,-,-,-,-
O=C1c2cccc3c([N+](=O)[O-])ccc(c23)C(=O)N1Cc1cccnc1,69.0,-,.,.,-,-
C[C@H](CO)N1C[C@H](C)[C@H](CN(C)C(=O)Nc2ccc3c(c2)OCO3)Oc2ccc(NC(=O)c3ccncc3)cc2C1=O,.,.,-,.,-,-
C/C(N)=N\S(=O)(=O)c1ccc(Cl)cc1,-,-,.,.,-,-
CC(=O)c1ccc(NC(=O)CSc2nc(=O)cc(N)n2-c2ccccc2)cc1,-,-,-,99,-,-
Oc1ccc(C2C[C@H]3CC[C@@H]2C3)cc1O (some centres undefined),-,-,-,99,-,-
COc1ccc(NC(=O)CSc2nnc(Cc3ccccc3)c(=O)n2N)cc1OC,-,-,-,93,-,-
SMILES,NRP1-CendR mod,PDI turbidity,PglD inh,ALR H2O2 inh,ARNT-TACC3 inh,ERp5 block
Cn1c(SCC(=O)Nc2ccccc2)nc(O)cc1=O,-,-,-,99,-,-
CCn1c(=O)cc(SCC(=O)N2CCOCC2)c2ccccc21,-,-,-,-,-,.
CCOC(=O)CSc1nc2sc3c(c2c(=O)n1-c1ccccc1)CCN(C(C)C)C3,-,-,-,100,-,-
O=C(C[C@H]1CC[C@H]2[C@@H](COC[C@@H](O)CN2C(=O)Nc2ccccc2)O1)NC1Cc2ccccc2C1,.,.,-,.,-,-
CCN(CC)c1ccc(NC(=O)c2ccc3c(c2)OCO3)cc1,-,-,-,99,-,-
CCOC(=O)[C@@H]1[C@H]2COc3ccccc3[C@@H]2N2C(=O)N(c3ccc(Cl)cc3)C(=O)[C@]12C,30.2,-,-,-,-,-
